Experimental findings from ChEMBL document CHEMBL3988442, “University of Dundee, Small-Polar-MMV Screening Library” (2021) are described below.

Among all 48,000 compounds or so, about 13,000 (27%) showed an effect of 50% or more. This is one part of the list.

For this assay, the system named is Wolbachia pipientis. Nature of the assay: Anti-Wolbachia Cell-Based Screen. The class given is functional. Further details: scale not given: in the data most compounds retested in dose-response had high values. The settings on record: 5 µM.
`Cc1ccc(-c2nc(CN3CCOCS3(=O)=O)c(C)o2)cc1`: the “Percent Effect” value is recorded as -5.038%.
Consider `O=C1CC(c2ccsc2)c2c(n(C3CCOCC3)[nH]c2=O)N1` (centres undefined), for which the “Percent Effect” value was 5.675%.
Regarding `CCOCCN1CCCC(c2cc(C(N)=O)[nH]n2)C1` (centres undefined), the “Percent Effect” value is -3.243%.
For `Cc1ccccc1CN1CCC(CNc2ncnc3c2CCNCC3)C1` (centres undefined) the value was 119.4%; for `COC(=O)[C@@H]1CN(S(=O)(=O)c2ccccc2)CCN1S(C)(=O)=O`, -4.195%.
Consider `Cc1ncsc1C(=O)NC1CCN(CC(=O)N(C)c2ccccc2)CC1`, for which the “Percent Effect” value is listed as -1.351%.
In the case of `COc1ccc2c(c1OC)Cc1c-2nc(N)c(C#N)c1C1CCOC1` (centres undefined), the “Percent Effect” value was determined as 97.76%.
For `Cc1ccccc1OCCC(=O)N1CCCC(n2cncn2)C1` (centres undefined) the value was -9.445%.
Consider `Cc1nsc(NC2CCOC3(CCCCC3)C2)n1` (centres undefined), for which the “Percent Effect” value came to -0.6251%.
Then `COCC(=O)N[C@H](C(=O)NC(C)c1cccc(C)c1C)C(C)C` (some centres undefined), with 4.041%.
With `Cc1cnc(CN(C)C2CCN(CC(=O)Nc3nncs3)C2)o1.O=C(O)C(F)(F)F` (centres undefined), the “Percent Effect” value is on record as 3.209%.
For `Oc1cc(CN2CCC(O)(Cn3ccnc3)CC2)nc2ccc(F)cc12` the value was -18%.
For `COc1cccc([C@@H]2CN(C(=O)c3ccc(C)cc3O)C[C@H]2C(=O)O)c1`, the “Percent Effect” value is 2.23%.
Regarding `CCn1cnnc1C1CCN(C(=O)c2cccc(OC)c2OC)CC1`, the “Percent Effect” value was determined as 96.27%.
As for `NC(=O)c1cc2c(nc1-c1ccc3c(c1)CCO3)CCC2`, the “Percent Effect” value is given as 1.16%.
For `Cn1ccnc1CN1CCC2(CC(=O)N(c3cccc(F)c3)C2)C1.O=C(O)C(F)(F)F` (centres undefined), the “Percent Effect” value is 10.35%.
For `CC(=O)NCC(=O)N1C[C@@H]2CC[C@H](Oc3ccccc3Cl)[C@@H]2C1` the value was 95.47%.
For `Cc1csc(CCNc2ccc(C#N)cn2)n1` the value was -3.132%; for `N#Cc1ccccc1CN1CCCC(c2nccn2CC2CC2)C1` (centres undefined), 7.864%; for `CN(CCCc1cnn(C)c1)C(=O)Nc1cccc2[nH]nnc12`, -5.738%.
For `Cc1cc(N(Cc2cccs2)C2CC2)n2nc(C(F)(F)F)nc2n1` the value was 103%.
Consider `C[C@@H]1CN(C(=O)CCc2nncn2C)C[C@@]1(O)C1CCC1`, for which the “Percent Effect” value came to -1.808%.
Take `Cc1cc(C(=O)NCc2ccccn2)no1`: the “Percent Effect” value is 0.7911%.
Then `CC(C)Cc1cc(NC(=O)c2ccc(=O)[nH]n2)n(C)n1`, with 9.079%.
With `CCN1N=C(C(=O)N2CCCC(c3noc(C)n3)C2)CCC1=O` (centres undefined), the “Percent Effect” value was -1.234%.
Regarding `O=C(O)c1c[nH]c2cc(NS(=O)(=O)c3cc(F)ccc3Cl)ccc12`, the “Percent Effect” value turned out to be 93.61%.
For the compound `CCN(CC)CCNC(=O)CCc1c(C)nn(-c2ccccc2Br)c1C`, the “Percent Effect” value came to 111.1%.
With `COc1ccc2nc(CNC(=O)C3CC4(CCNCC4)CN3C)[nH]c2c1` (centres undefined), the “Percent Effect” value is on record as 101.4%.
For `COCCN1C(=O)CO[C@H]2CN(Cc3ccccc3OC)C[C@H]21` the value was -3.474%.
Then `O=C(CN1CCOC(Cn2cccn2)C1)NC(C1CC1)C1CC1` (centres undefined), with -1.772%; and `Cc1noc(C)c1CN(C)CC(=O)/N=c1\cc[nH]n1C(C)C1CC1` (centres undefined), with -5.789%; and `Cc1ccc(C(=O)Nc2cc(F)ccc2OCC2CCCO2)cn1` (centres undefined), with -10.64%.
For `Cn1nnc2cc(C(=O)NS(=O)(=O)c3cccc(C#N)c3)ccc21`, the “Percent Effect” value is on record as -4.102%.
With `Cc1cc(C(=O)NC2(C#N)CCCC2)c(C)n1-c1cccnc1`, the “Percent Effect” value is recorded as -8.526%.
Take `CCOCC(=O)N1Cc2nccn2CC(CN2CCCC2)C1.O=C(O)C(F)(F)F` (centres undefined): the “Percent Effect” value is -4.064%.
Then `CSc1ccc(C(CNC(C)=O)N2CCc3sccc3C2)cc1` (centres undefined), with 95.64%; and `N#Cc1cccc(S(=O)(=O)NC(=O)CCOCC(F)(F)F)c1`, with 2.733%.
As to `CN(C)C(=O)N1Cc2ccccc2C2(CCNCC2)C1.Cl`, the “Percent Effect” value is -11%.
For the compound `CCOc1ccc(NC(=O)c2cc3c([nH]c2=O)CCC3)cc1`, the “Percent Effect” value was found to be 108.3%.
As to `Cl.Cl.OC(CN1CCN(Cc2ccc(F)cc2)CC1)C1CC1` (centres undefined), the “Percent Effect” value is -6.832%.
For the compound `O=C(CN1CCNC1=O)N1CCc2nnc(-c3ccccc3)n2CC1`, the “Percent Effect” value is -8.724%.
Then `O=C(O)CN(C(=O)c1ccccc1)[C@H]1C[C@H]2CCOC[C@H]2C1`, with 112.1%; and `CC1CCN(C(=O)c2cccc3ncccc23)CC1`, with -1.834%; and `CN(C)Cc1cccc(-c2cccnc2C(=O)NCc2ccccn2)c1`, with 107.8%.
`O=C(c1ccco1)N1CCCC2(CCN(CCN3CCCC3)C2=O)C1` (centres undefined): the “Percent Effect” value stood at 0.2637%.
Regarding `Cc1nc(CC(C)C)sc1C(=O)N1CCC(C2(C)OCCO2)CC1`, the “Percent Effect” value was 1.957%.
Turning to `COCc1cnc2n1CCN(C1CCCC1)C2C.O=C(O)C(F)(F)F` (centres undefined), the “Percent Effect” value is on record as 11.21%.
Consider `Cc1ncc(-c2ccccn2)c(CCNC(=O)CCC2CCCO2)n1` (centres undefined), for which the “Percent Effect” value amounted to 93.7%.
In the case of `Cc1cccc(CNC(=O)Nc2ccc3c(c2)CCCC(=O)N3)c1`, the “Percent Effect” value is recorded as -8.181%.
Turning to `CC(C)CC(C)NC1CCN(c2cccc(-c3cscn3)c2)CC1` (centres undefined), the “Percent Effect” value is reported as -3.86%.
Turning to `CCS(=O)(=O)N1CCc2onc(COc3ccccn3)c2C1.O=C(O)C(F)(F)F`, the “Percent Effect” value is listed as -3.121%.
Consider `Cn1cc(-c2nc(C(=O)N3CCCC3Cn3cccn3)cs2)cn1` (centres undefined), for which the “Percent Effect” value is 119.5%.
Consider `Cc1nccc(N2CCN(C3CCOCC3)CC(C(=O)N(C)C)C2)n1` (centres undefined), for which the “Percent Effect” value came to 164.8%.
In the case of `CCc1ccc(CN2CCCC(c3nn(C)c(=O)n3CC)C2)nc1` (centres undefined), the “Percent Effect” value is on record as 20.88%.
Regarding `CN(C)C(=O)N1CCn2nc(CNC(=O)CCC(F)(F)F)cc2C1`, the “Percent Effect” value was -4.672%.
As to `Cc1ncsc1CN1Cc2cnn(C)c2C(COCC2CC2)C1.O=C(O)C(F)(F)F.O=C(O)C(F)(F)F` (centres undefined), the “Percent Effect” value was -6.117%.
`Cc1ccc(C(N)c2cccs2)cc1` (centres undefined): the “Percent Effect” value was 13.29%.
`CCn1nc2c(cc1=O)CN(Cc1nc3ccccc3c(=O)[nH]1)CC2`: the “Percent Effect” value was -16.27%.
Turning to `Cc1cc(C)nc(N(C)CCn2ccnc2C)n1`, the “Percent Effect” value was determined as 70.85%.
Turning to `COc1cc(C)nc(N2CCN(C(=O)c3ccccc3C)CC2)n1`, the “Percent Effect” value was 2.606%.
With `Cl.c1ccc(CNc2cc(C3CCCNC3)ccn2)nc1` (centres undefined), the “Percent Effect” value worked out at 70.58%.
Consider `O=C(c1cc(-n2cccn2)ccc1Cl)N1CCC(N2CCCC2=O)CC1`, for which the “Percent Effect” value is on record as 95.9%.
As for `Cc1cc2c(cc1C(=O)N1CCC3(CC(=O)NC3=O)C1)OCCO2` (centres undefined), the “Percent Effect” value is listed as -6.886%.
Then `Cc1cc(CN2CC3(CCN(C(=O)C4CC4)CC3)CC2C(=O)O)oc1C` (centres undefined), with -14.13%.
